Source: PubChem
Vaccinia mCherry = qHTS for Stage-Specific Inhibitors of Vaccinia Orthopoxvirus: mCherry Reporter Primary qHTS | AID 720579, 2013 | Potency, µM (top dose mostly 36.5 µM), without a hit: at the highest dose activity change, negative = inhibition, hits mostly inhibitors | hit rate 0.63% among 310,000 | Vaccinia virus mCherry reporter infection, fluorescence; calls by dose curve; tested in A549 cells; also: nearly all actives have a fitted effect of over 35% in size
FMDV antiviral = High Throughput Screening for Foot and Mouth Disease Virus Antivirals. Potency, µM (highest dose often 57.9 µM), for inactives: at the highest dose activity change, negative = inhibition, most hits filed as inhibitors. FMDV antiviral cell-based qHTS. hit rate 1.2% among 410,000. AID 1159524, 2015; calls by dose curve; tested in HEK293T cells; also: read-out not given here; nearly all actives have a fitted effect of over 45% in size
VACV Venus inh = qHTS for Stage-Specific Inhibitors of Vaccinia Orthopoxvirus: Venus Reporter Primary qHTS | Vaccinia virus Venus reporter expression, fluorescence | hit rate 0.46% among 330,000 | AID 720580, 2013 | Potency, µM (doses to about 36.5 µM), inactives show at the top dose activity change, negative = inhibition, usual class: inhibitors; calls by dose curve; tested in A549 cells; also: nearly all actives have a fitted effect of over 30% in size
MARV entry inh = qHTS for inhibitors of binding or entry into cells for Marburg Virus | Marburg virus pseudotyped entry inhibition, cell reporter | Potency, µM (titrated, usually from 37.8 µM), for the others: at the top dose activity change, negative = inhibition, hits mostly inhibitors | hit rate 1.8% among 300,000 | AID 540276, 2011; calls by dose curve; tested in HEK293 cells
LASV entry inh = qHTS for Inhibitors of binding or entry into cells for Lassa Virus; Lassa virus pseudotype entry inhibition, cell reporter; Potency, µM (series often up to 37.9 µM), for inactives: at the highest dose activity change, negative = inhibition, hits mostly inhibitors; hit rate 1.2% among 300,000; calls by dose curve; tested in HEK293 cells; also: nearly all actives have a fitted effect of over 50% in size
* hit, by the source's call; i = inactive; ? = inconclusive; nt = no result given; [ ] = remark or other dose. Hits are enriched below; roughly 3.2% of the tested compounds scored in any of these assays. % is scaled to controls: 0 for no effect and ±100 for the full control effect; potency is read from the fitted curve at half-maximal effect.

SMILES | Vaccinia mCherry | FMDV antiviral | VACV Venus inh | MARV entry inh | LASV entry inh
COc1ccc(C(C)NCCC(c2ccc(OC(C)C)cc2)c2ccccc2OC)cc1 (stereo not given) | ? | -24% | 11µM* | ? | -26%[46.1 µM]
C=CCOC(=O)C(C(C)=O)[C@@H](NC(=O)OC)c1cccs1 (stereo not given in full) | nt | nt | nt | -6%[14.2 µM] | nt
O=C(c1cscn1)N1CCOc2ccc(CN3CCC(Oc4cccnc4)CC3)cc2C1 | -7% | -15% | -5% | nt | nt
Cc1cccc(NC(=O)c2ccc3oc(=O)c(S(=O)(=O)c4ccc(F)cc4)cc3c2)c1C | -13% | 32µM* | -3% | 14%[46.1 µM] | 7%[46.1 µM]
CC(=O)Nc1nc(C)c(-c2csc(Nc3cccc(C(C)=O)c3)n2)s1 | nt | -9% | nt | nt | nt
CN(c1ccccc1)c1ccc(/C=N/NC(=O)CC#N)cc1 | -3% | 2% | -6% | 13µM* | 15µM*
O=C(Nc1nccs1)c1sc2ccccc2c1Cl | -17%[1.46 µM] | 0% | -25% | 7.1µM* | 13µM*
O=C(NCC1CCC2(CCN(Cc3cccn3-c3ccc(Cl)cn3)CC2)O1)c1ccccc1 (stereo not given) | -9% | -18% | -1% | nt | nt
Cc1nc2ccccc2n1CCc1nc2c3ccccc3nc(SCC(=O)NCc3ccco3)n2n1 | nt | ? | nt | 10µM* | ?
COc1cc(/C=C2/C(=O)NN(c3ccc(C)c(Cl)c3)C2=O)cc([N+](=O)[O-])c1O | nt | -27% | nt | nt | nt
O=C(CCl)N(CCCNC(=O)C(F)(F)F)c1ccc([N+](=O)[O-])cc1 | i[7.34 µM] | 20µM* | -9%[7.34 µM] | -17%[46.1 µM] | 3%
O=C(NCC(c1ccco1)N1CCCC1)c1ccc(Cl)c(S(=O)(=O)N2CCc3ccccc32)c1 (stereo not given) | ? | ? | ? | 11µM* | ?
C(=NNc1ccc2ccccc2n1)c1ccccn1 | 1.8µM* | 7.9µM* | ? | nt | nt
OC(c1ccccc1)c1nc(-c2ccc(Cl)cc2)cs1 (stereo not given) | 4% | 19% | -21% | nt | nt
C=C1C[C@]23CC[C@H]4C(CO)(CO)C[C@@H](O)C[C@@]4(C)[C@@H]2CC[C@H]1C3 | nt | 0% | nt | nt | nt
O=C(N/N=C/c1sc(N2CCOCC2)nc1-c1ccccc1)c1ccccc1O | ? | -2% | ? | 7.9µM* | 1.3µM*
COc1ccc(CC2SC(=Nc3ccc(F)cc3)NC2=O)cc1 (stereo not given) | i | 12% | -1% | -13%[46.1 µM] | 4.5µM*
Cc1nc(N2CCC(C)CC2)c2oc3ccccc3c2n1 | i[1.46 µM] | ? | ? | ? | ?
COCCn1c(C)cc(C(=O)COC(=O)CNC(=O)c2ccccc2)c1C | i | 25µM* | -11% | -7%[46.1 µM] | -18%
C[C@@H]1CN([C@@H](C)CO)S(=O)(=O)c2ccc(Br)cc2O[C@H]1CN(C)C(=O)Nc1ccc(C(F)(F)F)cc1 | -14% | -10% | ? | nt | nt
CCOC(=O)[C@]12Cc3cc(OC)ccc3[C@H]1N(C)C(=O)c1cc(OC)ccc12 | ? | 11µM* | -25% | nt | nt
CCC(=O)N1CCN(c2ccc(NC(=O)COc3ccccc3[N+](=O)[O-])cc2)CC1 | nt | 28µM* | nt | nt | nt
CN(C)CCCN1C(=O)c2cccc3c([N+](=O)[O-])ccc(c23)C1=O | i | ? | 137% | 1.8µM* | ?
C(=C\c1c[nH]c2ccccc12)/c1ccc2ccccc2n1 | ? | nt | -10% | nt | nt
COc1cccc(C2(CC(=O)N3CCN(c4nonc4C)CC3)CC(=O)N(C3CCCC3)C2=O)c1 (stereo not given) | -3% | 32% | -15% | nt | nt
SMILES | Vaccinia mCherry | FMDV antiviral | VACV Venus inh | MARV entry inh | LASV entry inh
CCOc1ccc(C(=O)Nc2cc(C)on2)cc1 | nt | 30% | nt | ? | ?
NC(=NCc1ccc(Cl)c(Cl)c1)NC(=O)c1nc(Cl)c(N)nc1N | nt | nt | nt | 2.5µM* | nt
COc1cccc([C@H]2Oc3ccc(OC)cc3C(=NOCC[C@@H]3C=C[C@H](OC(C)=O)[C@@H](COC(C)=O)O3)[C@H]2O)c1 | nt | nt | nt | -24%[14.2 µM] | ?
COc1ccc(NC(=O)COc2cccc3c2OC(C)(C)C3)cc1OC | nt | 22µM* | nt | nt | nt
C#CCCCO/N=C1\C[C@@H](O)[C@@H](O)[C@@H]2[C@@H]3C(=O)N(C(C)(C)C)C(=O)[C@@H]3CC[C@H]12 | nt | nt | nt | 12%[14.2 µM] | nt
O=[S+]([O-])([O-])c1ccc2c(c1)cc([S+](=O)([O-])[O-])c1nn(-c3ccc(/C=C/c4ccc(-n5nc6c([S+](=O)([O-])[O-])cc7cc([S+](=O)([O-])[O-])ccc7c6n5)cc4[S+](=O)([O-])[O-])c([S+](=O)([O-])[O-])c3)nc12 | -18% | nt | -14% | nt | nt
Oc1cc(OCc2ccccc2)ccc1-c1[nH]ncc1-c1ccccc1 | ? | 0% | ? | 12%[46.1 µM] | -18%
CCCCN1CCCCC1(C)C(=O)NCc1ccc2c(c1)OCO2 (stereo not given) | 26% | -14% | 3% | nt | nt
Cc1cccc(/C=N/NC(=O)c2ccncc2)n1 | nt | 2% | nt | nt | nt
CC(=O)C1=C(c2ccc(Br)cc2)C(=O)c2ccccc2C1=O | -15% | 3.2µM* | 6% | 5.2µM* | 2.5µM*
O=C1C(NS(=O)(=O)c2ccccc2)=C(N2CCN(c3ccc(F)cc3)CC2)C(=O)c2ccccc21 | 0.32µM* | -15% | ? | nt | nt
CCn1c(-c2cccc(OC)c2)nc2cc(NC(C)=O)cc(C(=O)N3CCC[C@H]3C(=O)OC)c21 | -8% | -6% | 0% | nt | nt
Cc1cccc(OCC(=O)Nc2ccc3c(c2)nc(CCN2CCCCC2)n3C)c1 | nt | -3% | nt | nt | nt
COc1cccc(CN(C)C(=O)CSc2nc3ccccc3[nH]2)c1OC | -8% | 9% | 3% | 7%[46.1 µM] | 26%[46.1 µM]
COc1ccc(CN2CCN(C(=O)c3ccc(S(=O)(=O)N4CCCCCC4)cc3)CC2)cc1F | ? | 14µM* | -24% | ? | ?
CC(C)C1C(=O)N(Cc2cn(CC3CCCCC3)nn2)CCS(=O)(=O)N1Cc1ccc(-c2ccc(Cl)nc2)cc1 (stereo not given) | -28% | -24% | -26% | ? | nt
O=C(Nc1nc2ccc(F)cc2s1)c1nc(S(=O)(=O)Cc2ccccc2)ncc1Cl | -29% | 28µM* | -26% | -10%[46.1 µM] | 4.5µM*
CC(C)(C)n1ncc2c(=O)n(Cc3cccc(Cn4cnc5c(cnn5C(C)(C)C)c4=O)c3F)cnc21 | nt | 11µM* | nt | nt | nt
COc1ccc(OC)c2sc(N(CCCN(C)C)C(=O)CCS(=O)(=O)c3ccccc3)nc12 | ? | 35µM* | ? | ? | -25%
COc1ccc(C(=O)NCc2nc(-c3ccccc3NC(=O)c3cc(C)oc3C)oc2C)cc1F | -11% | 3% | -8% | nt | nt
CCOc1ccc(/C=C/c2nc(C#N)c(NC(C)c3ccccc3)o2)cc1 (stereo not given) | -18% | -10% | -23% | -16%[46.1 µM] | ?
CCCCCCCCCCCCCCCC[N+](C)(C)Cc1ccc(F)cc1 | -24% | -9% | ? | ? | ?
CCn1c(-c2ccccc2)c(C(=O)CCl)c2ccccc21 | -15% | 18µM* | -18% | nt | nt
O=C(NCC(=O)N(c1ccc(F)cc1)C(C(=O)NC1CCCCC1)c1cccnc1)c1ccco1 (stereo not given) | 1% | 12% | 3% | ? | ?
